Inconclusive results are not listed. Values without a mark were called inactive. Activity calls are given as the source filed them. The call rests on the fitted dose curve; in most records, active means well fitted activation curve with a large enough effect in the signal ratio in the repeat runs (not every such curve was filed as active); inconclusive means weak or mixed curves; inactive means flat fitted curve, though single readings scatter; the % refers to the signal ratio.
Experiment: qHTS assay to identify small molecule agonists of the hypoxia (HIF-1) signaling pathway (AID 1224846)
Settings: HRE-bla ME-180 cells, beta-lactamase ratio, 17 h; series mostly up to 76.8 µM; activation: at the top concentration
Source text: U.S. Tox21 Program National Center for Advancing Translational Sciences [NCATS] NIH Chemical Genomics Center [NCGC] U.S. Environmental Protection Agency [EPA] National Institutes of Environmental Health Sciences [NIEHS] National Toxicology Program [NTP] U.S. Food and Drug Administration [FDA] Tox21 Assay Overview: Hypoxia-inducible factor-1 (HIF-1) is the major hypoxia-regulated transcription factor that controls cellular responses to low oxygen concentration. HIF-1 is composed of two subunits: hypoxia responsive HIF-1-alpha and constitutively expressed HIF-1-beta, which is also known as aryl hydrocarbon receptor nuclear translocator. During hypoxic conditions, HIF-1-alpha heterodimerizes with HIF-1-beta and translocates into the nucleus where the HIF-1 complex binds to the hypoxia-response element (HRE) and activates expression of target genes such as VEGF (vascular endothelial growth factor). The HIF-1 pathway is essential to normal growth and development, and is involved in the pathophysiology of cancer, inflammation, and ischemia. Using a beta-lactamase reporter-gene under control of the hypoxia response element, a cell-based assay [CellSensor(TM) HRE-bla ME-180 from Life Technologies, Carlsbad, CA] was used to measure hypoxia-induced signaling. Tox21 10K library compounds were measured for their ability to induce the reporter gene activity.
Tox21 Assay Protocol Summary: HRE-bla ME-180 cells were dispensed at 2,000 cells per well in 6 uL of assay medium containing 0.5% dialyzed FBS into black wall/clear-bottom 1536-well plates using a Multidrop Combi (Thermo Scientific, Waltham, MA) dispenser. After the assay plates were incubated at 37C and 5% CO2 for 5 hrs, 23 nL of compounds dissolved in DMSO, positive controls or DMSO only was transferred to each well of the assay plate using a Pintool station (Kalypsys, San Diego, CA). The assay plates were incubated at 37C and 5% CO2 for 17 hrs. One uL of LiveBLAzerTM B/G FRET substrate (CCF4-AM) (Life Technologies) was added to each well using a Flying Reagent Dispenser (Aurora Discovery, San Diego, CA).
On the % scale 0 is the no-effect control and ±100 the full control effect.

Compound	outcome	activation
C/C=C/C=C/C(=O)O	inactive	–
C=CCc1ccc(O)c(OC)c1	inactive	–
Nc1ccc2c(c1)CN1C(=O)c3ccccc3C1=N2	–	0.64% [at 15.8 µM]
COc1ccc(OC(F)(F)F)cc1CN[C@H]1CCCN[C@H]1c1ccccc1	–	-0.0772%
Cc1ncc([N+](=O)[O-])n1C	inactive	–
F[B-](F)(F)F	inactive	–
CC(C)c1c(C(=O)Nc2ccccc2)c(-c2ccccc2)c(-c2ccc(F)cc2)n1CC[C@@H](O)C[C@@H](O)CC(=O)O	inactive	–
OC[C@H]1O[C@H](O[C@]2(CCl)O[C@H](CCl)[C@@H](O)[C@@H]2O)[C@H](O)[C@@H](O)[C@H]1Cl	inactive	–
CCOc1ccc(NC(C)=O)cc1	inactive	–
CC12CCC(CC1)C(C)(C)O2	inactive	–
CC1(C)O[C@@H]2C[C@H]3[C@@H]4CCC5=CC(=O)C=C[C@]5(C)[C@@]4(F)[C@@H](O)C[C@]3(C)[C@]2(C(=O)CO)O1	inactive	–
CCN(Cc1c(F)cccc1Cl)c1c([N+](=O)[O-])cc(C(F)(F)F)cc1[N+](=O)[O-]	–	-0.121%
Cn1c(=O)c2c(ncn2C)n(C)c1=O	inactive	–
Cc1cccc(C)c1	inactive	–
Cc1ccc(S(=O)(=O)O)cc1	inactive	–
CCCC[P+](CCCC)(CCCC)CCCC	inactive	–
CS(=O)(=O)OCCCCOS(C)(=O)=O	inactive	–
COc1ccc2c(c1)c(CC(=O)O)c(C)n2C(=O)c1ccc(Cl)cc1	inactive	–
CC(=O)C(=O)O	inactive	–
O=c1[nH]cnc2c1ncn2[C@H]1CC[C@@H](CO)O1	inactive	–

Compound	outcome	activation
Nc1ccc(O)c([N+](=O)[O-])c1	–	1.65%
O=C1NS(=O)(=O)c2ccccc21	inactive	–
COc1cccc(O)c1O	–	-0.346%
CNNCc1ccc(C(=O)NC(C)C)cc1	inactive	–
Cc1c(C(=O)O)c(O)cc2c1C(=O)c1c(O)c([C@@H]3O[C@H](CO)[C@@H](O)[C@H](O)[C@H]3O)c(O)c(O)c1C2=O	inactive	–
Nc1ccc(S(N)(=O)=O)cc1	inactive	–
Oc1ccccc1	inactive	–
COc1ccc(C(Cl)=C(c2ccc(OC)cc2)c2ccc(OC)cc2)cc1	–	6.88% [at 35.5 µM]
CCCCCCc1ccc(O)cc1O	–	1.89% [at 35.5 µM]
Nc1ccc([N+](=O)[O-])cc1O	–	-1.41%
C1=CC2C3C=CC(C3)C2C1 (stereo not given)	–	-1.7%
O=CC(=O)c1ccccc1	–	-0.723%
CCCCC(CC)C(=O)O (stereo not given)	inactive	–
NC(CO)(CO)CO	inactive	–
CN(C)C(=O)Nc1ccc(Cl)c(Cl)c1	inactive	–
CCN(CC)C(=O)c1cccc(C)c1	inactive	–
Cc1cc(C)nc(NS(=O)(=O)c2ccc(N)cc2)n1	inactive	–
CN(N=O)C(=O)N[C@@H]1[C@@H](O)[C@H](O)[C@@H](CO)O[C@@H]1O	inactive	–
CC(=O)CC(c1ccccc1)c1c(O)c2ccccc2oc1=O (stereo not given)	inactive	–
NS(=O)(=O)O	inactive	–
